“And” between values parts separate entries of the source, which are not always exact repeats. Equal entries are not always repeated. Inconclusive results are not listed. A call without a number means that no potency is given here. Some structures have more than one record in an assay (separate samples or runs), and their calls can disagree. The source made the active and inactive calls. Unless noted, calls come from the whole dose curve.
Tests used:
[1] = target: Nuclear receptor subfamily 1 group I member 3 (Homo sapiens) (UniProt Q14994); assay: qHTS assay to identify small molecule antagonists of the constitutive androstane receptor (CAR) signaling pathway (AID 1224838; active = well fitted curve in the direction sought with a large enough effect in the repeat runs; an effect the other way counts as inactive or inconclusive;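 note: HepG2 cells stably expressing hCAR with CYP2B6 luciferase reporter stimulated by CITCO; nearly all actives have a fitted effect of over 40% in size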; note: potency is the fitted concentration of half-maximal effect)
Procedure, shortened: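 HepG2-CYP2B6-hCAR cells; 4 h pre-incubation; cpd (15 conc) + CITCO 50 nM final; 24 h, 37 C/5% CO2; ONE-Glo, luminescence.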

[2] = target: Nuclear receptor subfamily 1 group I member 3 (Homo sapiens) (UniProt Q14994); assay: qHTS assay to identify small molecule agonists of the constitutive androstane receptor (CAR) signaling pathway (AID 1224839; active = well fitted curve in the direction sought with a large enough effect in the repeat runs; an effect the other way counts as inactive or inconclusive; note: nearly all actives have a fitted effect of over 15% in size; note: potency is the fitted concentration of half-maximal effect;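 for activation: HepG2 cells stably carrying human CAR and a CYP2B6 luciferase reporter; series mostly up to about 92 µM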)
Procedure, shortened: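 Luminescence read-out (ONE-Glo, 30 min, room temperature) from double-stable HepG2-CYP2B6-hCAR cells exposed 24 h to 15-point compound series in presence of 0.75 uM PK11195 final.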

[3] = qHTS assay to identify small molecule antagonists of the estrogen related receptor signaling pathway with the pleiotropic PPARgamma coactivator (PGC) from Tox21 10K library - cell viability counter screen (AID 1224840; active = well fitted cell-killing curve with a large enough effect in the repeat runs, not every such curve was filed as active; note: nearly all actives have a fitted effect of over 40% in size)
Procedure, shortened: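 PGC/ERR cells, 2,000/well; 6 h pre-incubation 37 C/5% CO2; cpd in DMSO via pin tool; 17.5 h 37 C; CellTiter-Fluor, 30 min; fluorescence.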

[4] = qHTS assay to identify small molecule agonists of the hypoxia (HIF-1) signaling pathway - cell viability counter screen (AID 1224844); note: nearly all actives have a fitted effect of over 50% in size
Procedure, shortened: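 ME-180 HRE-bla cells, 2,000/well, 0.5% dialyzed FBS; 5 hr settle, 17 hr compound at 37C/5% CO2; CCF4-AM reporter read first, then CellTiter-Glo luminescence after 30 min RT.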

[5] = qHTS assay to identify small molecule agonists of H2AX (AID 1224845; active = well fitted activation curve with a large enough effect in the signal ratio in the repeat runs, not every such curve was filed as active; the % refers to the signal ratio; note: potency is the fitted concentration of half-maximal effect)
Procedure, shortened: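 Phospho-H2AX Ser139 measured by HTRF (ex 320 nm; em 665 and 620 nm) after 24 hr antibody incubation. Compounds, 15 concentrations, 0.76% DMSO, were applied to CHO-K1 cells for 3hr at 37C before lysis.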

[6] = qHTS assay to identify small molecule agonists of the hypoxia (HIF-1) signaling pathway (AID 1224846; active = well fitted activation curve with a large enough effect in the signal ratio in the repeat runs, not every such curve was filed as active; the % refers to the signal ratio)
Procedure, shortened: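 Cell line: CellSensor HRE-bla ME-180; 2,000 cells/well; 0.5% dialyzed FBS; 5 h preincubation; DMSO compound pin transfer; 17 h, 37C, 5% CO2; CCF4-AM added; bla FRET signal scored for activation.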

[7] = qHTS assay to identify small molecule agonists of H2AX - cell viability counter screen (AID 1224847); note: nearly all actives have a fitted effect of over 30% in size; note: potency is the fitted concentration of half-maximal effect
Procedure, shortened: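 CHO-K1 wt, 1000 cells/well, o/n 37C; cpds 15 conc, 3 h 37C, 0.76% DMSO; CellTiter-Glo, 30 min RT, luminescence.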

[8] = target: Thyrotropin receptor (Homo sapiens) (UniProt P16473); assay: qHTS assay to identify small molecule agonists of the thyroid stimulating hormone receptor (TSHR) signaling pathway (AID 1224843); note: nearly all actives have a fitted effect of over 45% in size
Procedure, shortened: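 HEK293 cells stably bearing the thyrotropin receptor were plated at 800 cells/well and challenged with compound (30 min, RT). Accumulated cAMP was quantified via cAMP-d2 competing for cryptate-tagged antibody.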

[9] = qHTS assay to identify small molecule antagonists of the estrogen related receptor signaling pathway with the pleiotropic PPARgamma coactivator (PGC) from Tox21 10K library (AID 1224841; call rule not given here; note: series mostly up to about 92 µM; actives are mostly falling curves and most rising ones were filed inactive; nearly all actives have a fitted effect of over 50% in size)
Procedure, shortened: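 PGC/ERR cell line, 2,000 cells/well; 6 h pre-incubation 37 C/5% CO2; compounds (DMSO) pinned in; 18 h, 37 C; One-Glo, 30 min RT; luminescence.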

[10] = qHTS assay to identify small molecule agonists of the estrogen related receptor signaling pathway with the pleiotropic PPARgamma coactivator (PGC) from Tox21 10K library (AID 1224842; active = well fitted curve in the direction sought with a large enough effect in the repeat runs; an effect the other way counts as inactive or inconclusive; note: nearly all actives have a fitted effect of over 15% in size)
Procedure, shortened: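 Luminescence from One-Glo (30 min, room temperature) measured after PGC/ERR cells had 18 h at 37 C with pinned compound (23 nL in DMSO). Cells had been seeded at 2,000 per well and pre-incubated 6 h.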

Sequence of Thyrotropin receptor (Homo sapiens) (P16473 whole entry, looked up): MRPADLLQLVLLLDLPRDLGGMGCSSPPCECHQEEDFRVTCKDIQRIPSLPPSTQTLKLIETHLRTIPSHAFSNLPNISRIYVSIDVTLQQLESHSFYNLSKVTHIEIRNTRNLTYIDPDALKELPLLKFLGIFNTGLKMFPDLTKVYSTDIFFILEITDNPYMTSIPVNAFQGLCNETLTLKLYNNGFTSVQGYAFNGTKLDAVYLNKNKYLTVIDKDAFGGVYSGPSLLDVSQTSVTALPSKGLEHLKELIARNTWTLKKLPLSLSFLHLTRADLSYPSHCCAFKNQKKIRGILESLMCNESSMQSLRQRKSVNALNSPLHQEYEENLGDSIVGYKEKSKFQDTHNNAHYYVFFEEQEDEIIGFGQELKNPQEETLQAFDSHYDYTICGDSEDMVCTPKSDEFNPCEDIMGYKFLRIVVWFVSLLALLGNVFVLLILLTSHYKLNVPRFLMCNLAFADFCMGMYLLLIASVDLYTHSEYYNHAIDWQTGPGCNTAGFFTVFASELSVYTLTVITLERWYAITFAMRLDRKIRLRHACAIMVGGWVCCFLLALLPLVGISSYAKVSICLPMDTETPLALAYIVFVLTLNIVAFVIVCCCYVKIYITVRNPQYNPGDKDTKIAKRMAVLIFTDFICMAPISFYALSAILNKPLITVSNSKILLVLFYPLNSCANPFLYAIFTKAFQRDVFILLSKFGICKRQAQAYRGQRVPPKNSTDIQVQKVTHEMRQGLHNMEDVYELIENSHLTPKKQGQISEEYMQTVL
Sequence of Nuclear receptor subfamily 1 group I member 3 (Homo sapiens) (Q14994 whole entry, looked up): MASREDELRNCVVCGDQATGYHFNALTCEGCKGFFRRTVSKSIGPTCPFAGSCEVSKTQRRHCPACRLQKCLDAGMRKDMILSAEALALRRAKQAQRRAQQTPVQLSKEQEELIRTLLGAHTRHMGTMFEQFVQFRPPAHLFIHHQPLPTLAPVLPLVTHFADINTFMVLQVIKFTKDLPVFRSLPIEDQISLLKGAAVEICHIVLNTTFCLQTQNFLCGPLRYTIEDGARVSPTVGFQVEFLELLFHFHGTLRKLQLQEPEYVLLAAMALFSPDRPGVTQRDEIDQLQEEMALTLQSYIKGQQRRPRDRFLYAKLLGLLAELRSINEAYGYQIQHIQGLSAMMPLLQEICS

SMILES	Potency [1]	Potency [2]	Potency [3]	Potency [4]	Potency [5]	outcome [6]	Potency [7]	Potency [8]	Potency [9]	outcome [10]
C/C=C1/CC2C=CC1C2 (centres undefined)	inactive	inactive	inactive	inactive	inactive	inactive				
CCCC(C)=O	inactive	inactive	inactive	inactive	inactive	inactive	inactive			
CC(=O)OCC(=O)[C@@]12N=C(C)O[C@@H]1C[C@H]1[C@@H]3CCC4=CC(=O)C=C[C@]4(C)[C@H]3[C@@H](O)C[C@@]12C	inactive	inactive	inactive	inactive	inactive	inactive	inactive	inactive		
CCCCCCCCCCCCOCCO	inactive	inactive	inactive	inactive	inactive	inactive	inactive	inactive		
O=C(OCCOCCOC(=O)c1ccccc1)c1ccccc1	inactive	inactive	inactive	inactive	inactive	inactive	inactive			
C[C@H]1C[C@H]2[C@@H]3CCC4=CC(=O)C=C[C@]4(C)[C@@]3(F)[C@@H](O)C[C@]2(C)[C@@]1(O)C(=O)CO	inactive	inactive	inactive	inactive	inactive		inactive			
CN(C)CCC(c1ccccc1)c1ccccn1 (centres undefined)	inactive	inactive	inactive	inactive	inactive		inactive	inactive		
CCCCCC1=CCCC1=O	inactive	inactive	inactive	inactive	inactive	inactive	inactive			
CC(C)c1ccc(S(=O)(=O)O)cc1	inactive	inactive	inactive	inactive	inactive	inactive	inactive	inactive		
CCCCC(CC)COC(=O)CCCCC(=O)OCC(CC)CCCC (centres undefined)	inactive	inactive	inactive	inactive	inactive	inactive				
CCCCCCCCC/C=C/CC1CC(=O)OC1=O (centres undefined)	inactive	inactive	inactive	inactive	inactive	inactive	inactive			
COc1ccc(Cl)cc1C(=O)NCCc1ccc(S(=O)(=O)NC(=O)NC2CCCCC2)cc1	inactive	inactive	inactive	inactive	inactive		inactive			
CCCCCOC(C)=O	2.2 µM (active) and inactive	inactive	inactive	inactive	inactive	inactive				
Oc1cccc2ccccc12	inactive	62.8 µM (active) and 61.1 µM (active)	inactive	inactive	103 µM (active)	inactive				
O=C(O)CCCCCCCCCCC(=O)O	inactive and 1 nM (active)	inactive	inactive	inactive	inactive	inactive	inactive			
C#CCN(C)Cc1ccccc1	inactive	inactive	inactive	inactive	inactive		inactive			
CC(=O)c1ccccc1	inactive	inactive	inactive	inactive	inactive	inactive	inactive	inactive		
C=C(C)C(=O)Nc1ccc(Cl)c(Cl)c1	inactive	55 µM (active) and 48.4 µM (active)	inactive	inactive	inactive	inactive	102 µM (active)			
O=C1CCC(N2C(=O)c3ccccc3C2=O)C(=O)N1 (centres undefined)	inactive	inactive	inactive	inactive	inactive		inactive			
C=C(C)C(=O)OCCOCCOCCOC(=O)C(=C)C	inactive	inactive	inactive	inactive	inactive	inactive				
O=C(O)c1cc(O)c(O)c(O)c1	inactive	inactive	inactive	inactive		inactive		inactive		
CCCSc1ccc2nc(NC(=O)OC)[nH]c2c1	inactive	9.44 µM (active)	inactive	inactive		inactive	inactive			
CC1CCC2CC1C2(C)C (centres undefined)	inactive	inactive	inactive	inactive	inactive	inactive		inactive		
CCCCOC(=O)COc1ccc(Cl)cc1Cl	inactive	inactive	inactive	inactive	inactive	inactive	inactive			
O=C(O)c1ccc(C(=O)O)cc1	inactive	inactive	inactive	inactive	inactive	inactive	inactive			
C=CCNC(N)=S	inactive	inactive	inactive	inactive	inactive	inactive	inactive	inactive		
CCCCN(CCCC)CCCC	inactive	inactive	inactive	inactive	inactive	inactive	inactive	inactive		
CC(C)CC(=O)CC(C)C			inactive	inactive	inactive	inactive	inactive		inactive	inactive
Cc1cnc(C(=O)NCCc2ccc(S(=O)(=O)NC(=O)NC3CCCCC3)cc2)cn1			inactive	inactive			inactive			
CC1=CCC2CC1C2(C)C (centres undefined)			inactive	inactive	inactive	inactive	inactive			

From PubChem BioAssay (Tox21)
